12-LOX inh: Primary qHTS assay for inhibitors of human arachidonate 12S-lipoxygenase (ALOX12): Round 2. Polyunsaturated fatty acid lipoxygenase ALOX12 (Homo sapiens), P18054. purified 12hLO, xylenol orange hydroperoxide absorbance. Potency, µM (series often up to 108 µM), inactives show top-dose activity change, negative = inhibition, actives largely listed as inhibitors. actives 1.1% (n = 580,000); also: potency is read from the fitted curve at half-maximal effect
Target sequence (P18054 whole entry, looked up): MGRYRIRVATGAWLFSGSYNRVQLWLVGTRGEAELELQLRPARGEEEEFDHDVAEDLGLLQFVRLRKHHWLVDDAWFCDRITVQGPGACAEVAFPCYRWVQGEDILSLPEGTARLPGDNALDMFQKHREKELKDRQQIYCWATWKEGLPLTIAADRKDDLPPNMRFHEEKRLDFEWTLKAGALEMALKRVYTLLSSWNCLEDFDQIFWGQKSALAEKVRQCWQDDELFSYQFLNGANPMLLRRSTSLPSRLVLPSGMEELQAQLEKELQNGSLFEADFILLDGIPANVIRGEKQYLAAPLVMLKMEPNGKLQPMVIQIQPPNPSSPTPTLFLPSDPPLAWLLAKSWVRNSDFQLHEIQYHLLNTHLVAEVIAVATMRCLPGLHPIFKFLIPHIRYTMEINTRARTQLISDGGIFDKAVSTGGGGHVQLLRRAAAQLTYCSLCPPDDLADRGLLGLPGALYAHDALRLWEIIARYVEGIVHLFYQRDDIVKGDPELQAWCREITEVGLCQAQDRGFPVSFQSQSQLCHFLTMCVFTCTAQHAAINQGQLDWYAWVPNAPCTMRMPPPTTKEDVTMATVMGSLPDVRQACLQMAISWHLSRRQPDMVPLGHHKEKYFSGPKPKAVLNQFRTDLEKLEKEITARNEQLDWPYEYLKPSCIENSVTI
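Hydroperoxide product was detected by ferrous iron/xylenol orange as the 573 to 405 nm absorbance ratio. Arachidonic acid at 40 uM (final) was turned over for 30 min at room temperature by 150 nM human 12hLO, pH 7.0 Hepes buffer, after 15 min compound preincubation.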
TDP1 cell noCPT: qHTS for Inhibitors of human tyrosyl-DNA phosphodiesterase 1 (TDP1): qHTS in cells in absence of CPT | DT40 Tdp1-/- hTDP1 cells, no CPT, ATP luminescence, 48 h | AID 686978, 2013 | actives 15% (n = 420,000) | Potency, µM (doses to about 46.2 µM), for the others: at the top dose activity change, negative = growth inhibition, usual class: inhibitors; also: potency is read from the fitted curve at half-maximal effect; nearly all actives have a fitted effect of over 55% in size
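DT40 Tdp1-/-;hTDP1 cells, no CPT (DMSO vehicle only), 400 cells/well; compounds pin-transferred; ≥48 hr, 37 °C; CellTiter-Glo 30 min RT dark, luminescence read.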
TDP1 cell CPT: qHTS for Inhibitors of human tyrosyl-DNA phosphodiesterase 1 (TDP1): qHTS in cells in presence of CPT. Potency, µM (titrated, usually from 46.2 µM), without a hit: at the highest dose activity change, negative = growth inhibition, most hits filed as inhibitors. actives 12% (n = 420,000). chicken DT40 Tdp1-/-;hTDP1 cells + 20 nM CPT, ATP luminescence, 48 h; also: potency is read from the fitted curve at half-maximal effect; nearly all actives have a fitted effect of over 55% in size
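Chicken DT40 Tdp1-/- cells stably complemented with human TDP1 were seeded at 400 cells/well in medium containing 20 nM camptothecin, exposed to pin-transferred compounds, and grown at 37 °C for at least 48 hr. Viability was read as ATP luminescence.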
HT1080 IDH1KD tx: qHTS for induction of synthetic lethality in tumor cells producing 2HG: qHTS for the HT-1080-IDH1KD cell line; HT-1080 IDH1 knockdown viability, ATP luminescence, 48 h; Potency, µM (titrated, usually from 46.1 µM), without a hit: at the highest dose activity, negative = toxicity, hits mostly cytotoxic; actives 2% (n = 360,000); AID 686971, 2013;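 also: potency is read from the fitted curve at half-maximal effect; 0% = DMSO wells and -100% = cell-free medium wells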
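CellTiter-Glo luminescence after 48 h compound exposure at 37 degrees C of IDH1-knockdown HT-1080 cells in 5% FBS RPMI. %Activity scaled between DMSO wells and cell-free media wells, with curves fitted and assigned curve classes.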
IL-1B inflam inh: qHTS for Inhibitors of Inflammasome Signaling: IL-1-beta AlphaLISA Primary Screen; AID 743279, 2014; actives 4.7% (n = 360,000); activity change, % at 57.5 µM; THP-1 LPS/ATP IL-1B secretion, AlphaLISA, 16 h; active compounds read low; in the data active = activity change below about -50%; inconclusive = mostly about -30% to -49%
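Secreted IL-1B measured by AlphaLISA bead assay after 16 h compound exposure of THP-1 cells; compounds (final up to 57.5 uM) added 1 h before LPS (250 ng/mL) and ATP (1.25 mM) stimulation; lower signal means less secretion.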
HT1080NT lethal: qHTS for induction of synthetic lethality in tumor cells producing 2HG: qHTS for the HT-1080-NT fibrosarcoma cell line | actives 1.6% (n = 360,000) | Potency, µM (series often up to 46.1 µM), without a hit: at the top dose activity, negative = less viability, most hits filed as cytotoxic | AID 686970, 2013 | HT-1080-NT fibrosarcoma viability, CellTiter-Glo ATP luminescence, 48 h;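 also: NT is the 2HG producing partner of a matched IDH1 knockdown line; potency is read from the fitted curve at half-maximal effect; 0% = DMSO-treated cells and -100% = media-only wells without cells; nearly all actives have a fitted effect of over 55% in size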
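Compounds were tested in concentration-response format on HT-1080-NT cells for 48 hours at 37 degrees C. Cell viability came from CellTiter-Glo luminescence; curves were classified by r2, response magnitude and activity.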
Active calls of the source: *; ? = inconclusive; nt = not tested or not shown; [ ] = dose if it differs, or a comment. Many of the other results were omitted from the sample, so hits are more common in it than they were. Unless noted, calls follow the shape of the dose curve; as a rule, active = well fitted curve in the direction sought with a large enough effect; inconclusive = small, poorly fitted or top-dose-only effect, or another doubt; inactive = no such curve, though single readings can be large; an effect the other way counts as inactive or inconclusive. Unless noted, % is scaled to controls: 0 for no effect and ±100 for the full control effect.

SMILES	12-LOX inh	TDP1 cell noCPT	TDP1 cell CPT	HT1080 IDH1KD tx	IL-1B inflam inh	HT1080NT lethal
CSc1nnc2c3ccccc3n(CCc3ccccc3)c2n1	-12%	16µM*	7.3µM*	?	0	-16%
CCCN(C(=O)c1cc(S(=O)(=O)N2CCc3ccccc32)cn1C)c1ccc(OCC)cc1	-9%	21µM*	?	nt	nt	nt
COc1ccc(-n2nnnc2SCC(=O)Nc2ccc3c(c2)OCCO3)c(OC)c1	3%	23µM*	13µM*	-14%	7	-9%
Cc1cc(N2CCN(C(=O)c3ccco3)CC2)c2ccccc2n1	122%	-14%	-15%	-3%	-2	3%
O=C(c1ccc2c(c1)N(Cc1c(F)cccc1Cl)C(=O)c1ccccc1S2)N1CCCC1	0%	23µM*	?	nt	nt	nt
O=C1Nc2ccccc2OCC12CCN([S+](=O)([O-])c1cccs1)CC2	19%	nt	nt	nt	nt	nt
Cc1ccccc1CCNC(=O)Cn1ncc2ccccc2c1=O	23%	nt	nt	nt	nt	nt
CCCCNC(=O)C[C@@H]1C[C@@]2(C(=O)OC)CCCCC=C2N(Cc2cccc3ccccc23)C1=O	-1%	?	?	?	-22	?
CN1CCN(c2ccc(CNC(=O)C3Cc4c(-c5ccccc5Oc5ccccc5)ccnc4O3)cc2)CC1 (stereo not drawn)	-29%	?	?	21µM*	?	?
CCN1CCN(C(=S)Nc2cccc(C(F)(F)F)c2)CC1	-8%	-17%	3%	-13%	25	-8%
Fc1ccc(OCc2nnc([C@H]3CCN(Cc4cccnc4)C3)o2)cc1	13%[176 µM]	nt	nt	nt	nt	nt
Cc1ccc2c(/C=C/c3ccc(N(C)C)cc3)ccnc2c1C	nt	?	13µM*	nt	nt	nt
CCOC(=O)c1[nH]c(C)c(CCC(=O)N2CCC(C(=O)NCCN3CCCCC3C)CC2)c1C (stereo not drawn)	-1%	nt	nt	nt	nt	nt
O=C(COc1cccc(F)c1)Nc1ccc(-n2cnnn2)cc1	11%	nt	nt	nt	nt	nt
Cn1cccc1C(=O)N1CCC2(CCCN(c3ncccn3)C2)CC1	-15%[57.4 µM]	0.65µM*	?	nt	nt	nt
O=C(C1CC(=O)N(c2n[nH]c3cccc(F)c23)C1)N1CCSCC1 (stereo not drawn)	39%	nt	nt	nt	nt	nt
COc1ccc(C(=O)N/N=c2\oc3ccccc3cc2C(=O)NCc2ccccc2)cc1	-3%	15µM*	16µM*	13%	-5	6%
COc1ccc(-c2noc(CNC(=O)CCc3c(C)c4ccc(OC)cc4oc3=O)n2)cc1	-8%	nt	nt	nt	nt	nt
CC(C)CCNC(=O)c1sc2ccc(S(=O)(=O)N3CCCCC3)cc2c1N	-1%	21µM*	23µM*	-1%	-52*	?
CN(CC(=O)NC1CCCCNC1=O)Cc1ccc(Br)cc1 (stereo not drawn)	59%	nt	nt	nt	nt	nt
O=C(Nc1ccccc1O)c1cc(-c2ccccc2)nc2ccccc12	-1%	nt	nt	nt	nt	nt
Cc1cnc2c(S(=O)(=O)N3CCCC3C(=O)N(C)C)cccc2c1 (stereo not drawn)	6%	nt	nt	nt	nt	nt
Cc1ccc(-c2[nH]c(-c3ccc(F)cc3)nc2SCC(=O)Nc2nccs2)cc1	8%	nt	nt	nt	nt	nt
CC(C)c1ccc(NC(=O)C(Cc2ccccc2)n2cccc2)cc1 (stereo not drawn)	0%	16µM*	21µM*	nt	nt	nt
CCS(=O)(=O)c1ccc(OC)c(N=Nc2ccc(O)c3ncccc23)c1	?	?	?	8.2µM*	40	?
SMILES	12-LOX inh	TDP1 cell noCPT	TDP1 cell CPT	HT1080 IDH1KD tx	IL-1B inflam inh	HT1080NT lethal
COC(=O)C1=C(C)N(Cc2ccc(C)cc2)C(=O)/C1=C\c1ccc(O)c(OC)c1	28µM*	-29%	2%	?	-60*	?
CCNC(=S)N=Nc1c(O)[nH]c2ccc([N+](=O)[O-])cc12	-6%	4.1µM*	3.3µM*	5.8µM*	0	-27%
CN(C)c1ccc(/C=N/N2CCN(c3ccccn3)CC2)cc1	8%	-14%	-1%	7%	?	2%
O=C(CC1(O)C(=O)N(CCc2ccccc2)c2ccc(Br)cc21)c1ccccc1 (stereo not drawn)	-25%	?	?	nt	nt	nt
O=C(c1ccc(Br)o1)N1CCN=C1SCc1cccnc1	-8%	-13%	?	-3%	-54*	17%
COC(=O)c1ccc(NC(=O)Nc2cccc(F)c2)cc1	-15%	?	?	?	-92*	?
Cc1ccc(-c2noc(CCC(=O)N(C)c3ccccc3C)n2)cc1	0%	15µM*	?	-3%	-7	-4%
CN1C(=O)C(=O)/C(=C(/O)c2ccc(Br)cc2)C1c1ccc(F)cc1 (stereo not drawn)	25µM*	6%	-3%	1%	10	-5%
COc1ccccc1NS(=O)(=O)c1ccc(C)c(C(=O)NC2CCN(Cc3ccccc3)CC2)c1	2%	16µM*	21µM*	-15%	-57*	-12%
CC1=NN(c2ccccc2)C(=O)C1/C=C1\NC(=S)NC1=O (stereo not drawn)	?	0%	1%	15%	18	5%
CCOc1cc(OCC)c(/C=C2\NC(=O)NC2=O)cc1Br	-5%	nt	nt	nt	nt	nt
c1ccc2cc(OCCCn3ccnc3)ccc2c1	-8%	?	21%	-2%	?	-1%
CC(C)C(NC(=O)C(c1ccccc1)c1ccccc1)C(=O)O (stereo not drawn)	12%	nt	nt	nt	nt	nt
Cc1ccc(C(=O)/C=C/C(=O)O)cc1	-17%	26µM*	?	?	-6	?
Clc1ccccc1CNCCN1CCCC1	-8%	nt	nt	nt	nt	nt
CC(C)=CC(=O)OCc1cc([N+](=O)[O-])cc2c1OCOC2	0%	-12%	-1%	-7%	-53*	-15%
COc1c(C)cnc(CN2CCN(C(C(=O)O)c3c[nH]c4ccc(CO)cc34)CC2)c1C (stereo not drawn)	9%	nt	nt	nt	nt	nt
